# Results reported in publication PMC7862700, “An all-to-all approach to the identification of sequence-specific readers for epigenetic DNA modifications on cytosine”.
# How the values were obtained:
# Assay in all cases: DAPPL (digital affinity profiling via proximity ligation, sequencing); 10 mM Tris-HCl pH 7.5, 50 mM NaCl, 1 mM DTT, 4% glycerol, room temperature, 30 min; GST-TFs on glutathione beads, 16-mer random dsDNA library, 0.1% formaldehyde crosslink after washing; high values mean tight binding
# Details in all cases: protein: recombinant; tags: N-terminal GST; dsDNA, one strand shown
# FLI1 = target: T1, FLI1 (Homo sapiens, UniProt Q01543 1-452)
# T1 sequence: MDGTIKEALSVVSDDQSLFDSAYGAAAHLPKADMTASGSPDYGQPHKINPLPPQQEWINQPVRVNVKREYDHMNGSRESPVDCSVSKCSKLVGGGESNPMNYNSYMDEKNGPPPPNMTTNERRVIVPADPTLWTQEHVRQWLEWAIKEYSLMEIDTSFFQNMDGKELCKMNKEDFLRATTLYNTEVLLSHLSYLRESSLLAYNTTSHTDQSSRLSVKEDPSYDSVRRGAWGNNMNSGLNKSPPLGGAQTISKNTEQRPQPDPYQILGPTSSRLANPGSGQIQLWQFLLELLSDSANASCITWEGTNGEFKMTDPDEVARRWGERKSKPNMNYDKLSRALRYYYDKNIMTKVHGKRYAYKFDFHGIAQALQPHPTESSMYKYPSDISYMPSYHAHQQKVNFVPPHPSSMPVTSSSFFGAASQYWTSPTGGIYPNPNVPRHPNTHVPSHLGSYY
# Method in brief: (§1)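 Pools were built from human transcription factors expressed in yeast as GST fusions, captured on glutathione beads and DNA-barcoded, along with a tag-only sample. Incubation with 200 nmole of a 16-mer random double-stranded DNA library lasted 30 min at room temperature in Tris/NaCl/DTT/glycerol buffer, and was followed by washing, 0.1% formaldehyde crosslinking, proximity ligation, PCR amplification and Illumina NextSeq500 sequencing. Binding signal is the quotient of each hexamer's read frequency for a factor and its frequency for the tag-only sample.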
# ELK1 = target: T2, ELK1 (Homo sapiens, UniProt P19419 1-428)
# T2 sequence: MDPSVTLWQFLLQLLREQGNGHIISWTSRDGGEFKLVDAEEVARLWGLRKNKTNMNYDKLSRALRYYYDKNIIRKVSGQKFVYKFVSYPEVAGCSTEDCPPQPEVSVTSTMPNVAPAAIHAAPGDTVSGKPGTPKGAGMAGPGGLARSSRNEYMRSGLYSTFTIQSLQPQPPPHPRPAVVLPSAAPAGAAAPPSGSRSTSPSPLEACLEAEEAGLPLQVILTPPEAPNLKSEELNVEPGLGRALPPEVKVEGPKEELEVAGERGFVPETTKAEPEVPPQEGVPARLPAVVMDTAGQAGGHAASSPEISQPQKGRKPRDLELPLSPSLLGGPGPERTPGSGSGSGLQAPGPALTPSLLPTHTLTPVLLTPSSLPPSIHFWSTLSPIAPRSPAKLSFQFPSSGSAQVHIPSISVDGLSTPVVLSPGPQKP
# Method in brief: as §1
# GABPA = target: T3, GABPA (Homo sapiens, UniProt Q06546 1-454)
# T3 sequence: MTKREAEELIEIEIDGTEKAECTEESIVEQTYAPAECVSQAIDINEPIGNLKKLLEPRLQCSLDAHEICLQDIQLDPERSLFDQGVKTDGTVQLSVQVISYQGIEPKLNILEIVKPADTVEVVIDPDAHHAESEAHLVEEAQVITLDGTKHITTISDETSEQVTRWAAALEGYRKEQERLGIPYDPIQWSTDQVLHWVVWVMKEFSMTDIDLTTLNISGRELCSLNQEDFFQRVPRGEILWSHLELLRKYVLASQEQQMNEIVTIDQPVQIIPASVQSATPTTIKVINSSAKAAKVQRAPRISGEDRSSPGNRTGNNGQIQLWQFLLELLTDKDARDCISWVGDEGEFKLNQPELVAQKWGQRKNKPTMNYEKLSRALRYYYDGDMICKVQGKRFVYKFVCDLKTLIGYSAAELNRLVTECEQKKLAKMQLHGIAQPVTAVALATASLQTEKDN
# Method in brief: as §1
# ERG = target: T4, ERG (Homo sapiens, UniProt P11308 1-479)
# T4 sequence: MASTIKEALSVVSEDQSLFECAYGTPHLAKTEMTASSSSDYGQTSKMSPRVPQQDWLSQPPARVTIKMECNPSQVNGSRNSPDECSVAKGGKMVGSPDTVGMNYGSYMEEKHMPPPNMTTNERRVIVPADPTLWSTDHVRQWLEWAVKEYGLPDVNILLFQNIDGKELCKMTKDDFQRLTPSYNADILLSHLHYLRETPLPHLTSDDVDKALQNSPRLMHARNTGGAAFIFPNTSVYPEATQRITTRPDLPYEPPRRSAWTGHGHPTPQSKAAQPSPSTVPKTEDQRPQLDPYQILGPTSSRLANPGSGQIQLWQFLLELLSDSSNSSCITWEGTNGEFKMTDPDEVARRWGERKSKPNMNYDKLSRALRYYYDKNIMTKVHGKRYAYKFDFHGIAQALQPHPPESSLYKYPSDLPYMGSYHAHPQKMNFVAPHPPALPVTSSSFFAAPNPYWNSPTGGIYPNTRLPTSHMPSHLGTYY
# Method in brief: as §1
# ELF1 = ELF1 (Homo sapiens, UniProt P32519 1-619)
# Sequence of ELF1 (P32519 whole entry): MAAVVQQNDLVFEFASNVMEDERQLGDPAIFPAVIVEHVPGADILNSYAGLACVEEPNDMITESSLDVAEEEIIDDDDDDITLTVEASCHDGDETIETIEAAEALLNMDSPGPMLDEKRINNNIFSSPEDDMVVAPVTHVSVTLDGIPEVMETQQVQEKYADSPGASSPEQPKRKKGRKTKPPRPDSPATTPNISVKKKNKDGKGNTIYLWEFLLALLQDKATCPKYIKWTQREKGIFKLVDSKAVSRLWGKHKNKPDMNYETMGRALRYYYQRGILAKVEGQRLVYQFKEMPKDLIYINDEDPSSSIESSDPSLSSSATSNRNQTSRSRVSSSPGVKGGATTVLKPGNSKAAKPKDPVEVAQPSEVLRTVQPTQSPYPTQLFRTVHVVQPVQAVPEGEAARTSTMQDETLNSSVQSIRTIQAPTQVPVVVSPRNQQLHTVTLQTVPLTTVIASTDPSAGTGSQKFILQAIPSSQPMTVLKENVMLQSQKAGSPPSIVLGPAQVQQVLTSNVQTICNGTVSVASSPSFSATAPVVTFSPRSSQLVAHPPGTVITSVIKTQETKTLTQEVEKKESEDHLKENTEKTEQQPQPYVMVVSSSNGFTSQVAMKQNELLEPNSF
# Method in brief: as §1
# EHF = target: T5, EHF (Homo sapiens, UniProt Q9NZC4 1-300)
# T5 sequence: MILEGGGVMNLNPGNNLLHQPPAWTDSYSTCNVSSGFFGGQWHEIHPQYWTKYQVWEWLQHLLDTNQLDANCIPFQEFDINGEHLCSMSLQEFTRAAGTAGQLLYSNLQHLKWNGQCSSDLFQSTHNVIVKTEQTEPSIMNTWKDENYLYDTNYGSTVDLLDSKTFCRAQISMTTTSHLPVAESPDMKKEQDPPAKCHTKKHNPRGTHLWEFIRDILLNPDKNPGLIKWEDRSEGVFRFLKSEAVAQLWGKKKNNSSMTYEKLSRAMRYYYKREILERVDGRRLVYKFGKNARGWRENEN
# Method in brief: as §1
# SPI1 = SPI1 (Homo sapiens, UniProt P17947 1-270)
# Method in brief: as §1
# SPIB = SPIB (Homo sapiens, UniProt Q01892 1-262)
# Sequence of SPIB (Q01892 whole entry): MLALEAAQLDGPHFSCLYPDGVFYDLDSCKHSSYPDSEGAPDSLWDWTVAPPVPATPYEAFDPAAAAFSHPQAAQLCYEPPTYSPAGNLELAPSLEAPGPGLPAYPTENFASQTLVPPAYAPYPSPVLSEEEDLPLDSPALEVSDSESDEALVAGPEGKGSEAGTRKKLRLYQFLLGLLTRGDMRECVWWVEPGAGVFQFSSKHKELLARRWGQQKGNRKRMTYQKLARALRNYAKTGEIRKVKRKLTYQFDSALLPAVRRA
# Method in brief: as §1
# ELK3 = target: T6, ELK3 (Homo sapiens, UniProt P41970 1-407)
# T6 sequence: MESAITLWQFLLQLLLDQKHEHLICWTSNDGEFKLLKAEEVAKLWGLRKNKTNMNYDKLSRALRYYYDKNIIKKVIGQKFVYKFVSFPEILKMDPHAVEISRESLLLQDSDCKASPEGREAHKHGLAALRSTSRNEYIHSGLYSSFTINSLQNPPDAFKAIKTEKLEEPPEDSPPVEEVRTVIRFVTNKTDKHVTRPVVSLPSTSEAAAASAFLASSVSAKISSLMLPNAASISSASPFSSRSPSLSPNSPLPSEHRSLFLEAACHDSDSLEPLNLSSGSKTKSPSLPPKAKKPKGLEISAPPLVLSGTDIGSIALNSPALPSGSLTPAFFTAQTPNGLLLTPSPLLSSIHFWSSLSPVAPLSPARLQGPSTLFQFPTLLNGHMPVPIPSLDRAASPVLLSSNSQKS
# Method in brief: as §1
Sequence,binding signal (FLI1),binding signal (ELK1),binding signal (GABPA),binding signal (ERG),binding signal (ELF1),binding signal (EHF),binding signal (SPI1),binding signal (SPIB),binding signal (ELK3)
AACGTT,"1.07 fold enrichment (6-mer frequency, TF over GST control)","1.15 fold enrichment (6-mer frequency, TF over GST control)","1.04 fold enrichment (6-mer frequency, TF over GST control)","1.15 fold enrichment (6-mer frequency, TF over GST control)","1.14 fold enrichment (6-mer frequency, TF over GST control)","1.09 fold enrichment (6-mer frequency, TF over GST control)","1.06 fold enrichment (6-mer frequency, TF over GST control)","1.15 fold enrichment (6-mer frequency, TF over GST control)","1.28 fold enrichment (6-mer frequency, TF over GST control)"
TACTGC,"1.22 fold enrichment (6-mer frequency, TF over GST control)","1.22 fold enrichment (6-mer frequency, TF over GST control)","1.17 fold enrichment (6-mer frequency, TF over GST control)","1.25 fold enrichment (6-mer frequency, TF over GST control)","1.24 fold enrichment (6-mer frequency, TF over GST control)","1.3 fold enrichment (6-mer frequency, TF over GST control)","1.24 fold enrichment (6-mer frequency, TF over GST control)","1.13 fold enrichment (6-mer frequency, TF over GST control)","1.1 fold enrichment (6-mer frequency, TF over GST control)"
ATGTAT,"1.34 fold enrichment (6-mer frequency, TF over GST control)","1.32 fold enrichment (6-mer frequency, TF over GST control)","1.27 fold enrichment (6-mer frequency, TF over GST control)","1.35 fold enrichment (6-mer frequency, TF over GST control)","1.3 fold enrichment (6-mer frequency, TF over GST control)","1.28 fold enrichment (6-mer frequency, TF over GST control)","1.28 fold enrichment (6-mer frequency, TF over GST control)","1.32 fold enrichment (6-mer frequency, TF over GST control)","1.36 fold enrichment (6-mer frequency, TF over GST control)"
AAACGA,"1.07 fold enrichment (6-mer frequency, TF over GST control)","1.14 fold enrichment (6-mer frequency, TF over GST control)","1.17 fold enrichment (6-mer frequency, TF over GST control)","1.11 fold enrichment (6-mer frequency, TF over GST control)","1.08 fold enrichment (6-mer frequency, TF over GST control)","1.04 fold enrichment (6-mer frequency, TF over GST control)","1.1 fold enrichment (6-mer frequency, TF over GST control)","1 fold enrichment (6-mer frequency, TF over GST control)","1.14 fold enrichment (6-mer frequency, TF over GST control)"
AAAAGA,"1.11 fold enrichment (6-mer frequency, TF over GST control)","1.19 fold enrichment (6-mer frequency, TF over GST control)","1.19 fold enrichment (6-mer frequency, TF over GST control)","1.06 fold enrichment (6-mer frequency, TF over GST control)","1.06 fold enrichment (6-mer frequency, TF over GST control)","1.2 fold enrichment (6-mer frequency, TF over GST control)","1.5 fold enrichment (6-mer frequency, TF over GST control)","1.26 fold enrichment (6-mer frequency, TF over GST control)","1.11 fold enrichment (6-mer frequency, TF over GST control)"
CAACTG,"1.18 fold enrichment (6-mer frequency, TF over GST control)","1.15 fold enrichment (6-mer frequency, TF over GST control)","1.15 fold enrichment (6-mer frequency, TF over GST control)","1.2 fold enrichment (6-mer frequency, TF over GST control)","1.27 fold enrichment (6-mer frequency, TF over GST control)","1.17 fold enrichment (6-mer frequency, TF over GST control)","1.05 fold enrichment (6-mer frequency, TF over GST control)","1.13 fold enrichment (6-mer frequency, TF over GST control)","1.09 fold enrichment (6-mer frequency, TF over GST control)"
CCACAT,"1.2 fold enrichment (6-mer frequency, TF over GST control)","1.3 fold enrichment (6-mer frequency, TF over GST control)","1.12 fold enrichment (6-mer frequency, TF over GST control)","1.15 fold enrichment (6-mer frequency, TF over GST control)","1.25 fold enrichment (6-mer frequency, TF over GST control)","1.21 fold enrichment (6-mer frequency, TF over GST control)","1.07 fold enrichment (6-mer frequency, TF over GST control)","1.16 fold enrichment (6-mer frequency, TF over GST control)","1.14 fold enrichment (6-mer frequency, TF over GST control)"
ACTGGC,"1.26 fold enrichment (6-mer frequency, TF over GST control)","1.12 fold enrichment (6-mer frequency, TF over GST control)","1.22 fold enrichment (6-mer frequency, TF over GST control)","1.11 fold enrichment (6-mer frequency, TF over GST control)","1.18 fold enrichment (6-mer frequency, TF over GST control)","1.1 fold enrichment (6-mer frequency, TF over GST control)","1.22 fold enrichment (6-mer frequency, TF over GST control)","1.15 fold enrichment (6-mer frequency, TF over GST control)","1.21 fold enrichment (6-mer frequency, TF over GST control)"
